# Laboratory results as given in PubChem BioAssay (NCATS).
# Records with an inconclusive call do not appear. A call without a number means that no potency is given here. A number with no mark means an inactive call. Active and inactive are the calls of the source. Calls follow the shape of the dose curve; as a rule, active = well fitted inhibition curve with a large enough effect; inconclusive = small, poorly fitted or top-dose-only effect; inactive = no such curve, though single readings can be large or run the other way.
# Legend:
# [1] = qHTS for Inhibitors of the Aldehyde Dehydrogenase Family (ALDH1A2, ALDH1A3, ALDH2, ALDH3A1) (AID 2061307); also: nearly all actives have a fitted effect of over 50% in size; as to potency: test system not described further here; potency is read from the fitted curve at half-maximal effect
# [2] = target: Retinaldehyde dehydrogenase 3 (Homo sapiens) (UniProt P47895); experiment: qHTS for Inhibitors of the Aldehyde Dehydrogenase Family (ALDH1A3) Confirmatory screens (AID 2061311); also: nearly all actives have a fitted effect of over 60% in size; also: potency is read from the fitted curve at half-maximal effect
# [3] = target: Retinal dehydrogenase 2 (Homo sapiens) (UniProt O94788); experiment: qHTS for Inhibitors of the Aldehyde Dehydrogenase Family (ALDH1A2) Confirmation screens (AID 2061314); also: nearly all actives have a fitted effect of over 65% in size; also: potency is read from the fitted curve at half-maximal effect
# [4] = target: Retinaldehyde dehydrogenase 3 (Homo sapiens) (UniProt P47895); experiment: qHTS for Inhibitors of the Aldehyde Dehydrogenase Family (ALDH1A3) Primary screen (AID 2061315)
# [5] = target: Aldehyde dehydrogenase 1A1 (Homo sapiens) (UniProt P00352); experiment: qHTS for Inhibitors of the Aldehyde Dehydrogenase Family (ALDH1A1) Confirmatory screens (AID 2061316); also: nearly all actives have a fitted effect of over 65% in size; also: potency is read from the fitted curve at half-maximal effect
Structure (SMILES),Potency [1],Potency [2],Potency [3],Potency [4],Potency [5],"activity change, negative = inhibition [2]"
O=S1(=O)N=C(Oc2cccc3ccccc23)c2ccccc21,2.83 µM (active),5.04 µM (active),12.7 µM (active),,,
Cc1sc(NC(=O)Cc2ccc3c(c2)OCO3)nc1-c1ccc2c(c1)CCN2,20.1 µM (active),12.7 µM (active),4 µM (active),inactive,3.18 µM (active),
O=C(O)CN1C(=O)/C(=C/c2ccc(-c3cccc(Cl)c3)o2)SC1=S,11.3 µM (active),inactive,22.5 µM (active),inactive,7.98 µM (active),
Cc1ccc(C(=O)NCC(c2ccc3c(c2)OCO3)N2CCN(c3ccc(F)cc3)CC2)cc1 (stereo unspecified),inactive,inactive,inactive,,inactive,
CCC(=O)Nc1ccc(S(=O)(=O)NCc2ccc3c(c2)CCN3C(=O)c2ccc(C)cc2)cc1,inactive,inactive,inactive,,,
CC(C)(C)c1ccc(S(=O)(=O)c2cnc(SCC(=O)Nc3ccc(F)c(Cl)c3)[nH]c2=O)cc1,12.7 µM (active),inactive,14.2 µM (active),inactive,0.634 µM (active),
COc1ccc(C2Nc3ccccc3C(=O)N2Cc2ccco2)cc1COc1ccc(N)cc1 (stereo unspecified),1.79 µM (active),,4.49 µM (active),inactive,1.79 µM (active),-17.5% [at 0.022 µM]
O=C1Cc2cc(S(=O)(=O)N3CCN(c4ccc(F)cc4)CC3)ccc2N1,inactive,inactive,inactive,inactive,,
Cc1ccc(CCN2C(=O)c3ccc(C(=O)O)cc3C2=O)cc1,inactive,inactive,inactive,inactive,,
CC(C)CCN(C)Cc1ccc(-c2ccccc2)cc1,25.1 µM (active),4.19 µM (active),inactive,,,
CCOC(=O)C1CCN(C(=O)C(C)(C)NC(=O)Nc2ccc(N(C)C)cc2)CC1,inactive,14.2 µM (active),12.7 µM (active),,,
O=C1Nc2ccc(Cl)cc2/C1=C\c1cc(Cl)c(O)c(Cl)c1,10.1 µM (active),inactive,12.7 µM (active),inactive,,
COc1cccc(CNC(=O)c2ccc3c(c2)sc2nc(-c4ccccc4)cn23)c1OC,inactive,inactive,inactive,,,
O=C1Nc2cc(Cl)ccc2/C1=C\c1cc(Cl)c(O)c(Cl)c1,3.57 µM (active),inactive,25.2 µM (active),inactive,22.5 µM (active),
C#CCOc1ccc(-c2no[n+]([O-])c2C#N)cc1,11.3 µM (active),,7.98 µM (active),inactive,,
Cc1ccc(NS(=O)(=O)c2cc3c(cc2-c2ccco2)NC(=O)CO3)cc1C,inactive,,inactive,inactive,11.3 µM (active),
CN(Cc1ccc(-c2ccc(C#N)cc2)o1)c1ccc(N2CCN(C(=O)OC(C)(C)C)CC2)cc1,1.79 µM (active),11.3 µM (active),,,11.3 µM (active),

Structure (SMILES),Potency [1],Potency [2],Potency [3],Potency [4],Potency [5],"activity change, negative = inhibition [2]"
O=C(NCC(=O)N1CCC(c2ccccc2)CC1)c1cccc(-c2ccc(C(F)(F)F)cc2)c1,inactive,inactive,,,inactive,
O=C(Nc1cccc(Br)c1)c1cc(-c2ccc3c(c2)OCCO3)on1,inactive,,inactive,,inactive,
O=C(N/N=C/c1ccc(Sc2ccccn2)o1)c1ccccc1,5.65 µM (active),,inactive,,,
CC(=O)Nc1sc2c(c1-c1ccco1)CCNC2,inactive,,17.9 µM (active),inactive,25.2 µM (active),
COc1ccc(C2Nc3ccc(Cl)cc3C(=O)N2Cc2ccccc2)cc1COc1ccc(NC(C)=O)cc1 (stereo unspecified),3.57 µM (active),,11.3 µM (active),inactive,22.5 µM (active),
COC(=O)c1ccnc(NCc2ccc(O)c3ncccc23)c1,11.3 µM (active),7.12 µM (active),,,11.3 µM (active),
Cc1ccnc(NC(=S)N2CCNCC2)c1,inactive,,inactive,,,
CC(=O)Nc1sc2c(c1-c1ccc(N3CCN(C)CC3)cc1)CCNC2,inactive,inactive,,,inactive,
Cc1ccc(C)n1-c1cccc(C(=O)O)c1,5.65 µM (active),,,inactive,,
Cc1cc(NC(=O)Nc2nnc(-c3ccncc3)s2)ccc1Br,11.3 µM (active),inactive,,inactive,12.7 µM (active),
CCc1ccc(-n2c(=O)c3cccnc3n2CC(=O)N(CC)c2cccc(C)c2)cc1,inactive,28.2 µM (active),,,11.5 µM (active),
CCOC(=O)Cn1c(=O)oc2cc(S(=O)(=O)N3CCN(c4ccc(Cl)cc4)CC3)ccc21,inactive,inactive,,,inactive,
CC(C)(O)c1ccccc1CC[C@H](SCC1(CC(=O)O)CC1)c1cccc(/C=C/c2ccc3ccc(Cl)cc3n2)c1,10.1 µM (active),,inactive,inactive,22.5 µM (active),
Cc1cccc2c1NC(=O)/C2=C/c1cc(Cl)c(O)c(Cl)c1,4 µM (active),,,inactive,,
Cc1ccc(OCCn2c(CCNC(=O)c3ccccc3N)nc3ccccc32)cc1,1.13 µM (active),,12.7 µM (active),inactive,7.12 µM (active),
CC(=O)Nc1cccc(OCc2cccc(C3Nc4ccccc4C(=O)N3Cc3ccco3)c2)c1 (stereo unspecified),7.94 µM (active),10 µM (active),,inactive,7.12 µM (active),
